Results as given in ChEMBL document CHEMBL1201862, “PubChem BioAssay data set” (2004).
Out of some 56,000 sequences screened, about 4,700 (8.4%) were called active. No stated cut-off is given here; in the data, active = GI50 up to about 1.1 µM and inactive = higher. For the sample, actives were picked, then their nearest neighbours and some sequences at random. Results with a measured potency or affinity are listed apart.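 In this assay, cells in 96-well plates receive the compound at five concentrations for 48 hours. Endpoints are linearly interpolated between the surrounding concentrations. GI50 is the concentration that inhibits growth by half.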

The substances below were run on NCI-H460 (assay: NCI tumour cell line growth inhibition, 48 h).
Substance “[Bis(aminomethyl)ethylmethylsilane]tetrachloroplatinum(IV), CHEMBL2146192” has a GI50 of 774 nM.
Substance “cis-Bis[[(trimethylsilyl)methyl]amino]tetrachloroplatinum(IV), CHEMBL2146191” has a GI50 of 9770 nM.
“[Bis(aminomethyl)dimethylsilane]tetrachloroplatinum(IV), CHEMBL2146190” gave a GI50 of 577 nM.
“[Bis(aminomethyl)tetramethylenesilane]tetrachloropaltinum(IV), CHEMBL2146189” was tested, and the GI50 was 314 nM.
In the case of “[Bis(aminomethyl)diethylsilane]tetrachloroplatinum(IV), CHEMBL2146203”, the GI50 is reported as 438 nM.
With “[Bis(aminomethyl)dimethylsilane]dichloroplatinum (II), CHEMBL2146201” the GI50 was 3370 nM.
“[Bis(aminomethyl)tetramethylenesilane]dichloropaltinum(II), CHEMBL2146205” gave a GI50 of 2640 nM.
“mu-(1,7-nanodiamine-N,N')bis-(cis-aminedichloroplatimum (II)), CHEMBL2146215” gave a GI50 of 1610 nM.
“[Bis(aminomethyl)pentamethylenesilane]tetrachloropaltinum(IV), CHEMBL2146204” was tested, and the GI50 was 206 nM.
With “[Bis(aminomethyl)pentamethylenesilane]dichloropaltinum(II), CHEMBL2146202” the GI50 was 312 nM.
Work on CISPLATIN, CHEMBL11359 yielded a GI50 of 579 nM.
